# Assay results reported in PubChem BioAssay AID977627 (Broad Institute, 2014).
# Results filed as inconclusive are left out. Calls of active or inactive are those of the source. No rule for the calls is given here.
# Test: E. coli strain growth, wild-type against H38 humanized mutant – H38 mutant GFP vs wild-type RFP, cherry-pick, dose response (AID 977627)
# Details: activity: measured here: wild-type RFP strain growth, at 50 µM, stronger effect = lower value
compound,measurement,value
O=C(COC(=O)c1cccc(O)c1)Nc1ccc(Cl)cc1C(=O)c1ccccc1,activity,-8.13%
same,outcome,inactive
